KCNQ2 block = KCNQ2 (rat) channel inhibition; CHO-K1 KCNQ2, FluxOR thallium flux, 20 min; stronger effect = lower value; O88943; B-score at 10 µM; 1.1% of 310,000 active;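 active = fluorescence ratio B-score at most minus 3 library SDs, with starting brightness B-score within 2 library SDs, cut at about -5.5 in these data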
Target sequence (O88943 whole entry, looked up): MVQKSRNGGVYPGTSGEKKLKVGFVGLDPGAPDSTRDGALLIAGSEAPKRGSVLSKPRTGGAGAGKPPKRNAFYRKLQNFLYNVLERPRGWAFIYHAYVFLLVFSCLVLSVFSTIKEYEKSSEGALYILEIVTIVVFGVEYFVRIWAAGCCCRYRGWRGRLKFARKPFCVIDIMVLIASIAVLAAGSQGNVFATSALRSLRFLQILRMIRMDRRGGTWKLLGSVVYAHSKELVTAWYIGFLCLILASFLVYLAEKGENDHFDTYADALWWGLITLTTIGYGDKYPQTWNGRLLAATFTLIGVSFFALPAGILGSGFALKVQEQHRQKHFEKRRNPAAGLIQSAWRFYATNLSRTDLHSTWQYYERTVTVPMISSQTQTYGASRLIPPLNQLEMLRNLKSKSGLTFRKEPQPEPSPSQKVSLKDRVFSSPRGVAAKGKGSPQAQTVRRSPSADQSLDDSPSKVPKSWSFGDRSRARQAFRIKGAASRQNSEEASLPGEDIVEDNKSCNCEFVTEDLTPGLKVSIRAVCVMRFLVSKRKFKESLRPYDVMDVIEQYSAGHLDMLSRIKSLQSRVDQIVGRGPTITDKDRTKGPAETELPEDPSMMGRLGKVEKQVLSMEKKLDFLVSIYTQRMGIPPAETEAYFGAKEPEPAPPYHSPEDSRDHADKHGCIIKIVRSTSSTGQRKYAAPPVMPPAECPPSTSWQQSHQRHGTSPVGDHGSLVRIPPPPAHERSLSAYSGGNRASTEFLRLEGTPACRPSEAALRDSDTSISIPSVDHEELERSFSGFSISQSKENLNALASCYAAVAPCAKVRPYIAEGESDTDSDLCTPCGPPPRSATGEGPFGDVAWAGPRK
KCNQ2 pot = KCNQ2 (rat) channel potentiation; 0.54% of 310,000 active; CHO-K1 KCNQ2, FluxOR thallium flux fluorescence; stronger effect = higher value; B-score at 10 µM;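 active = fluorescence ratio B-score at least 3 SD of library B-scores, with initial fluorescence B-score within 3 of them, cut at about 5.3 in these data; same plate scores as AID 2156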;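 also: B-score of peak minus minimum over baseline fluorescence ratio after K+ and Tl+ stimulus; positive B-score means potentiation of KCNQ2 with more thallium influx and brighter signal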
Kir21 conf inh = confirmation of mouse Kir2.1 potassium channel inhibitors; 41% of 2,300 active; AID 2032; Kir2.1-expressing cells, FluxOR thallium flux fluorescence; stronger effect = lower value; Tl flux remaining, % of negative control (stronger effect = lower value), % at 10 µM; shares compounds with KCNQ2 pot;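 active = Primary-screen hit whose thallium flux fell at least 3 control SD below untreated wells in both duplicates, with normal baseline fluorescence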;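 also: 0% = blank wells without stimulus and 100% = stimulated no-compound controls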
HEK293 Tl flux = parental HEK293 activity in Kir2.1 inhibitor counter-screen | parental HEK293 cells, FluxOR thallium flux fluorescence; 0% = unstimulated blank wells | shares compounds with KCNQ2 pot | 19% of 2,300 active | FluxOR signal as % of negative control (100 = no effect), % at 10 µM;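 active = dye signal at least 3 control SD above or below untreated wells in both duplicates, raw fluorescence within 3, either direction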;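 also: percent is based on the flux ratio of peak minus minimum fluorescence over baseline F0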
CHO-K1 Tl ctr = counter-screen for KCNQ2 potentiators: effect in parental CHO-K1 cells; activity increase over 3SD of controls, % at 10 µM; AID 2282; FluxOR thallium flux fluorescence; zero = vehicle mean+3SD, 100% = vehicle-minus-blank window; 43% of 1,200 active; shares compounds with KCNQ2 pot;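 active = signal rise of at least 3 SD above the untreated control mean, in both duplicate wells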;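 also: counter screen of KCNQ2 potentiator hits so any rise reflects channel-independent effects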
KCNQ1 pot spec = selectivity of KCNQ2 potentiators: effect on human KCNQ1; CHO KCNQ1 stable, FluxOR thallium flux fluorescence; beyond 3SD, as % of vehicle-control signal; activation over 3SD threshold, % at 10 µM; 28% of 1,200 active; shares compounds with KCNQ2 pot; AID 2283;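 active = fluorescence ratio rise of at least 3 SD of vehicle wells above their mean, in both replicate wells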;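 also: 0% = vehicle mean plus 3 SD and 100% = vehicle minus unstimulated blank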
KCNQ2 pot confirm = confirmation of rat KCNQ2 potassium channel potentiators; CHO-KCNQ2 cells, FluxOR thallium flux fluorescence; 68% of 1,200 active; potentiation, less the hit threshold, % at 10 µM; shares compounds with KCNQ2 pot; AID 2287;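 active = fluorescence ratio rising 3 SD or more over the vehicle control mean in both replicates, plus primary screen hit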;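 also: peak minus minimum thallium fluorescence divided by baseline after K/Tl stimulus; 0% = vehicle mean plus 3 SD and 100% = vehicle minus unstimulated blank difference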
Kir2-1 sel = selectivity of KCNQ2 potentiators: effect on mouse Kir2.1; shares compounds with KCNQ2 pot; HEK293 Kir2.1, FluxOR thallium flux fluorescence; activity over 3SD threshold, % at 10 µM; 2% of 1,200 active;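 active = fluorescence ratio rise of at least 3 SD above the vehicle-control mean, seen in both replicates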;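 also: 0% = vehicle mean plus 3 SD and 100% = vehicle minus no-stimulus blank window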
KCNQ2 W236L pot = potentiates the retigabine-insensitive rat KCNQ2 W236L mutant channel | CHO KCNQ2-W236L, automated patch clamp current | current increase over 3SD of negative controls (%), stronger effect = higher value, % at 25 µM | shares compounds with KCNQ2 pot | 10% of 940 active;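 active = current increase at least 3 SD of the untreated controls above them in both duplicate recordings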
Starred values were filed as active, the others as inactive; ! = a repeat was not active. Shown are actives, neighbours in structure and some others; about 1.6% of the full set was active somewhere.

`COc1ccc(O)c(C(=O)c2cc(C(=O)NCCc3ccccc3)c(=O)n(CCc3ccccc3)c2)c1` gave KCNQ2 block inactive.
O=c1[nH]c(-c2ccccc2)c(-c2ccccc2)nc1[N+](=O)[O-] was read as KCNQ2 block inactive.
`O=[N+]([O-])c1ccccc1S(=O)(=O)N1CCCc2ccccc21` gave KCNQ2 block inactive.
COc1ccc(N2CCN(C(=O)COC(=O)CCc3ccccc3OC)CC2)cc1 was read as KCNQ2 block inactive.
CCOC(=O)CSC1=C(C#N)C(c2ccc(F)cc2)C(C(C)=O)=C(C)N1 (stereo not given) was read as KCNQ2 block inactive, KCNQ2 pot 8.1*, Kir21 conf inh inactive, HEK293 Tl flux inactive, CHO-K1 Tl ctr 14*, KCNQ1 pot spec -20, KCNQ2 pot confirm 4.6*, Kir2-1 sel -44 and KCNQ2 W236L pot inactive.
COC(C(=O)Nc1ccccc1C(=O)N1CCOCC1)c1ccccc1 (stereo not given) was read as KCNQ2 block inactive.
`N=c1n(Cc2ccccc2)c2ccccc2n1CC(O)c1ccco1` (stereo not given) gave KCNQ2 block inactive and KCNQ2 pot 0.66.
COc1cccc(C2c3[nH]c4ccccc4c3C[C@H]3C(=O)N(c4ccccc4C(=O)NCCCN4CCOCC4)C(=O)N23)c1 (stereo not given in full) was read as KCNQ2 block inactive.
For N#CCCN(CCN1CCCC1)S(=O)(=O)c1ccc(-c2ccc([N+](=O)[O-])cc2)cc1 the results were KCNQ2 block inactive.
For NS(=O)(=O)c1ccc(CCNCc2ccccc2OCc2ccc(F)cc2)cc1 the results were KCNQ2 block inactive and KCNQ2 pot 0.56.
For CC1CCN(CCCNC(=O)c2ccc(CSCc3cccc(Cl)c3)o2)CC1 the results were KCNQ2 block inactive, Kir21 conf inh 37%* and HEK293 Tl flux inactive.
Screening O=C(NNc1ncc(C(F)(F)F)cc1Cl)c1ccc(Cl)c(Cl)c1 returned KCNQ2 block inactive, KCNQ2 pot 12*, Kir21 conf inh inactive, HEK293 Tl flux inactive, CHO-K1 Tl ctr -12, KCNQ1 pot spec -19, KCNQ2 pot confirm 1.2*, Kir2-1 sel -30 and KCNQ2 W236L pot 6.1%*.
Screening Cn1c(CC(=O)Nc2ccc(F)cc2)c(Sc2ccccc2)c2ccccc21 returned KCNQ2 block inactive.
Screening O=C(COC(=O)c1ccc2ccccc2n1)c1ccc(F)cc1 returned KCNQ2 block inactive and KCNQ2 pot 0.91.
Screening CCN(CC(=O)NCc1cccs1)C(=O)c1cc(S(=O)(=O)NCc2ccccc2)ccc1C returned KCNQ2 block inactive.
For Cc1cc(C)c(C#N)c(SCC(=O)CC(=O)OC(C)C)n1 the results were KCNQ2 block inactive.
CCCN(CCC)CC(O)Cn1cc(/C=C/C(=O)c2cccs2)c2ccccc21 (stereo not given) was read as KCNQ2 block inactive.
`CCOc1ccc(C(C)NC(=S)NC2CCCCC2)cc1` (stereo not given) gave KCNQ2 block inactive, KCNQ2 pot 5.4*, Kir21 conf inh inactive, HEK293 Tl flux inactive, CHO-K1 Tl ctr -15, KCNQ1 pot spec 27*, KCNQ2 pot confirm 20*, Kir2-1 sel -43 and KCNQ2 W236L pot inactive.
Screening CCN1CCN(c2nc(C)c3c(n2)CC(C)CC3=O)CC1 (stereo not given) returned KCNQ2 block inactive and KCNQ2 pot 0.57.
Nc1c(C(=O)Nc2ccc(F)cc2)sc(=S)n1-c1ccccc1F was read as KCNQ2 block inactive and KCNQ2 pot 0.24.
`NC(=NCCc1c[nH]c2ccccc12)NC(=O)c1ccc(F)cc1` gave KCNQ2 block inactive, KCNQ2 pot 0.4, Kir21 conf inh 34%* and HEK293 Tl flux inactive.
`Oc1ccc(Br)cc1/C=N/n1c(C2CCCCC2)n[nH]c1=S` gave KCNQ2 block inactive, KCNQ2 pot 7.4*, Kir21 conf inh inactive, HEK293 Tl flux inactive, CHO-K1 Tl ctr 70*, KCNQ1 pot spec -12, KCNQ2 pot confirm -16 and Kir2-1 sel -19.
`Cc1nnnn1/C(=C\c1ccccc1)C(=O)OCC(=O)Nc1ccc(Cl)cc1F` gave KCNQ2 block inactive, Kir21 conf inh inactive and HEK293 Tl flux inactive.
Cc1nn(-c2ccc(Cl)cc2)c2sc(C(=O)c3c(N)n(C)c(=O)n(C)c3=O)cc12 was read as KCNQ2 block inactive, KCNQ2 pot 0.12, Kir21 conf inh inactive and HEK293 Tl flux inactive.
Cc1cc(C)c(NC(=O)C(C)c2cccc(C(=O)c3ccccc3)c2)c(C)c1 (stereo not given) was read as KCNQ2 block inactive, KCNQ2 pot 23*, Kir21 conf inh inactive, HEK293 Tl flux inactive, CHO-K1 Tl ctr 54*, KCNQ1 pot spec -9, KCNQ2 pot confirm 54*, Kir2-1 sel -31 and KCNQ2 W236L pot inactive.
For Cc1ccc(S(=O)(=O)N2CCC(C(=O)NNC(=O)c3ccncc3)CC2)cc1 the results were KCNQ2 block inactive and KCNQ2 pot 0.84.
CN(C)CCNc1ncnc2c1sc1nc(N3CCCC3)c3c(c12)CC(C)(C)OC3 was read as KCNQ2 block inactive and KCNQ2 pot 4.8.
For COc1ccc(OCC(=O)N/N=C2\CCCc3ccccc32)cc1 the results were KCNQ2 block inactive.
Screening COc1ccc2c(c1)C=C(C(=O)OCc1cccnc1)CO2 returned KCNQ2 block inactive and KCNQ2 pot 0.03.
`O=C(c1cc(-c2cccnc2)nc2ccccc12)N1CCCc2ccccc21` gave KCNQ2 block inactive.
`COc1ccc(OC)c(NC(=O)Nc2c(O)ccc3ccccc23)c1` gave KCNQ2 block inactive, KCNQ2 pot 7.8*, CHO-K1 Tl ctr -21, KCNQ1 pot spec -40, KCNQ2 pot confirm -11 and Kir2-1 sel -72.
`Fc1ccc([C@@H]2CCNC[C@H]2COc2ccc3c(c2)OCO3)cc1` gave KCNQ2 block -6*!, KCNQ2 pot -6, Kir21 conf inh 34%* and HEK293 Tl flux inactive.
`COc1cc(OC)cc(C(=O)Nc2ccc(N(C)C)c3ccccc23)c1` gave KCNQ2 block inactive and KCNQ2 pot 0.66.
Screening O=c1ccc(-c2ccccc2)no1 returned KCNQ2 block inactive.
COC(=O)CSc1nc(C2CC2)cc(C(F)(F)F)c1C#N was read as KCNQ2 block inactive and KCNQ2 pot 0.01.

Assay outcomes: PubChem BioAssay, Johns Hopkins Ion Channel Center
